Here are results for 6 molecules from ChEMBL document CHEMBL1961873, “Compounds: GSK PKIS; Assays: Nanosyn kinase panel” (2012).

One may read the inhibition as the change of the read-out against control, counted positive when it falls.

Molecules are shown by their SMILES.

For assay [1], the target named is Tyrosine-protein kinase Fyn (Homo sapiens) (UniProt P06241). The following applies: at 1 µM.
Assay [2] addresses Tyrosine-protein kinase HCK (Homo sapiens) (UniProt P08631). The following applies: at 0.1 µM.
For assay [3] the target is unchanged. To be noted: at 1 µM.
For assay [4], the target named is Insulin-like growth factor 1 receptor (Homo sapiens) (UniProt P08069). To be noted: at 0.1 µM.
For assay [5] the target is unchanged. The following applies: at 1 µM.
Assay [6] deals with Insulin receptor (Homo sapiens) (UniProt P06213). To be noted: at 0.1 µM.
Sequence of Insulin receptor (Homo sapiens) (P06213 28-758 limits assumed): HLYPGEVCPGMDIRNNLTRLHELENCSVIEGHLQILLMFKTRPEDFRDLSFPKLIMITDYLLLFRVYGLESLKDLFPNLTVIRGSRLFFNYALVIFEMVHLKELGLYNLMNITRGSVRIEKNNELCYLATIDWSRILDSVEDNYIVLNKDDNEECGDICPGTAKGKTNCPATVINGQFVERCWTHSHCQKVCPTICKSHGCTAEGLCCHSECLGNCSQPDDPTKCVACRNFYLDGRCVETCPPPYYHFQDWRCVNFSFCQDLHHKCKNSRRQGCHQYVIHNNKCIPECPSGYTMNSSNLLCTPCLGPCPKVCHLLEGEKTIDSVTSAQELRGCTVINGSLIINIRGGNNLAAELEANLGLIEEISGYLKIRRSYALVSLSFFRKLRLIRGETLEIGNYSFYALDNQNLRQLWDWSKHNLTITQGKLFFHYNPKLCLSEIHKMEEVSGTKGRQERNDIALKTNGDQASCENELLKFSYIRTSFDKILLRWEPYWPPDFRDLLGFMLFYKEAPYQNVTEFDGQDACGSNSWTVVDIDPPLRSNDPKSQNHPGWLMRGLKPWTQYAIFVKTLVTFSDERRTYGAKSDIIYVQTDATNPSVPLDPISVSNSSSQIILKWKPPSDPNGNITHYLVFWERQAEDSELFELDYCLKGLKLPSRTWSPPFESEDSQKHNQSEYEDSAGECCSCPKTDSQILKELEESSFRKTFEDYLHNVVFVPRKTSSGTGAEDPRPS
Sequence of Insulin receptor (Homo sapiens) (P06213 763-1382 limits assumed): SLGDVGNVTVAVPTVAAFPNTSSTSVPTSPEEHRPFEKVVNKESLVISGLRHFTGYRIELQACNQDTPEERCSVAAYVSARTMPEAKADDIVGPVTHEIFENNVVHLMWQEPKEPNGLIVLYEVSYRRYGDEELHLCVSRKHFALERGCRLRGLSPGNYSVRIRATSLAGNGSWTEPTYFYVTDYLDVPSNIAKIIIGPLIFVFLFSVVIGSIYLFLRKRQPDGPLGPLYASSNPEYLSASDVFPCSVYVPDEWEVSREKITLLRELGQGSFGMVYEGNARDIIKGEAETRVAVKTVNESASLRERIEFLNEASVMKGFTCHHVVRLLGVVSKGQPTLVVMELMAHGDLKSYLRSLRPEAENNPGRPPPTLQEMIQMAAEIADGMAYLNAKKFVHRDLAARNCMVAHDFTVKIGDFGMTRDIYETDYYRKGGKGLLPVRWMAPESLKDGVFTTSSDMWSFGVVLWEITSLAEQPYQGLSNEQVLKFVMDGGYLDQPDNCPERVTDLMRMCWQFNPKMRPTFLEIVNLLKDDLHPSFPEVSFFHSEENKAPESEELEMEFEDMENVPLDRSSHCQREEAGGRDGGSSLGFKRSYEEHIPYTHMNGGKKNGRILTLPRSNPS
The target is the same in assay [7]. The following applies: at 1 µM.
For assay [8], the target named is Insulin receptor-related protein (Homo sapiens) (UniProt P14616). To be noted: at 0.1 µM.
Sequence of Insulin receptor-related protein (Homo sapiens) (P14616 27-742 limits assumed): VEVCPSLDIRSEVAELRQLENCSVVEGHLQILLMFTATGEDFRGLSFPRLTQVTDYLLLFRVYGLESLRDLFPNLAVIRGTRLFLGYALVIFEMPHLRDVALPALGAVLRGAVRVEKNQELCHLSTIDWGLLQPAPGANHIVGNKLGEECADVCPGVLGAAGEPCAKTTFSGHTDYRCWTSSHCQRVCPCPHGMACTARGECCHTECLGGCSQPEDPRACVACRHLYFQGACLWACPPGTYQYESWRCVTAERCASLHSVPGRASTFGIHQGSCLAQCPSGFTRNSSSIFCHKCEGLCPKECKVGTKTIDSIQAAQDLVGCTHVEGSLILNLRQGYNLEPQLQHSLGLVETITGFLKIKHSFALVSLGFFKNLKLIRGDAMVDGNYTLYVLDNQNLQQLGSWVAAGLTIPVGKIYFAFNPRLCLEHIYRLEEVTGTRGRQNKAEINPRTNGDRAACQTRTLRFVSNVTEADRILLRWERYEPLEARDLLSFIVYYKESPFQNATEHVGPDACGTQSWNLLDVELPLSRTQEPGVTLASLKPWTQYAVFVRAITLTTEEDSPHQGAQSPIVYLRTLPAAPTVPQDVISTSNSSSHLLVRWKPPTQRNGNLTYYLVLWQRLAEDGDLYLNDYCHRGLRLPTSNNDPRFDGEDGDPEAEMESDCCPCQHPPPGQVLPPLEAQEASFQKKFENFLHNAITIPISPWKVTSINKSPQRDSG
Sequence of Insulin receptor-related protein (Homo sapiens) (P14616 747-1297 limits assumed): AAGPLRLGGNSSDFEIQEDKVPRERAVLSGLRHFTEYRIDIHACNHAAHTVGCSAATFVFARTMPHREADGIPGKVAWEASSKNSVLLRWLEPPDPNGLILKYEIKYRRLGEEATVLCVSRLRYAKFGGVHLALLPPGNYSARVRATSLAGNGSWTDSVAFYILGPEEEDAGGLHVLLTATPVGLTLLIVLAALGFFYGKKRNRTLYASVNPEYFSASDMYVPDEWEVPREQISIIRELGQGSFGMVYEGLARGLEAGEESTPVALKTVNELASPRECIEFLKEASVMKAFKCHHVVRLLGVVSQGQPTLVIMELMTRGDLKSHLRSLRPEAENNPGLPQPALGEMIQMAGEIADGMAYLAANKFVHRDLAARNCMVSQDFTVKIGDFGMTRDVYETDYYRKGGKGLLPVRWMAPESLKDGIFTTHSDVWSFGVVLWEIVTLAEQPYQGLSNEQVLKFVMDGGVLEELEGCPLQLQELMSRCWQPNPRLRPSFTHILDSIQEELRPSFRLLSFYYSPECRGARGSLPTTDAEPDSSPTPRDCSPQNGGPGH
Assay [9] shares this target. The following applies: at 1 µM.
Assay [10] concerns the target T1, Tyrosine-protein kinase ITK/TSK (Homo sapiens) (UniProt Q08881).
T1 sequence (whole entry): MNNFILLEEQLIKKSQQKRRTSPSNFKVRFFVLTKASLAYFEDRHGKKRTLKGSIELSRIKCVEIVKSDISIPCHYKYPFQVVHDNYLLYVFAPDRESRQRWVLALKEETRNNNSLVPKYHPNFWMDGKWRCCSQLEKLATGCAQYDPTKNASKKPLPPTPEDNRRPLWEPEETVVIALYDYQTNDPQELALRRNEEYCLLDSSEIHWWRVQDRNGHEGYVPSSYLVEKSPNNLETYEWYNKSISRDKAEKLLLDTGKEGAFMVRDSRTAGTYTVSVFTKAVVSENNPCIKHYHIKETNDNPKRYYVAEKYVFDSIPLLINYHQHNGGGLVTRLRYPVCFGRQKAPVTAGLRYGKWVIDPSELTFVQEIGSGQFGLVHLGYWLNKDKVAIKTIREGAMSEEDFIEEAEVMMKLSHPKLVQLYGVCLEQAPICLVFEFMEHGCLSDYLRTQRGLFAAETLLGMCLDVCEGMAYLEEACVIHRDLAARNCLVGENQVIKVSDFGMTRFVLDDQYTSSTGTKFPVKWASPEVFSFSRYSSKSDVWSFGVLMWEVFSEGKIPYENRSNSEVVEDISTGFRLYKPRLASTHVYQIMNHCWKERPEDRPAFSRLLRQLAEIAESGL
The following applies: at 0.1 µM.

In assay [11] the target is T1, Tyrosine-protein kinase ITK/TSK (Homo sapiens). To be noted: at 1 µM.
The target in assay [12] is Tyrosine-protein kinase JAK1 (Homo sapiens) (UniProt P23458). To be noted: at 0.1 µM.
Assay [13] shares this target. To be noted: at 1 µM.
Assay [14] concerns the target Tyrosine-protein kinase JAK2 (Homo sapiens) (UniProt O60674). The following applies: at 0.1 µM.
Assay [15] shares this target. The following applies: at 1 µM.
Assay [16] concerns the target T2, Tyrosine-protein kinase JAK3 (Homo sapiens) (UniProt P52333).
T2 sequence (whole entry): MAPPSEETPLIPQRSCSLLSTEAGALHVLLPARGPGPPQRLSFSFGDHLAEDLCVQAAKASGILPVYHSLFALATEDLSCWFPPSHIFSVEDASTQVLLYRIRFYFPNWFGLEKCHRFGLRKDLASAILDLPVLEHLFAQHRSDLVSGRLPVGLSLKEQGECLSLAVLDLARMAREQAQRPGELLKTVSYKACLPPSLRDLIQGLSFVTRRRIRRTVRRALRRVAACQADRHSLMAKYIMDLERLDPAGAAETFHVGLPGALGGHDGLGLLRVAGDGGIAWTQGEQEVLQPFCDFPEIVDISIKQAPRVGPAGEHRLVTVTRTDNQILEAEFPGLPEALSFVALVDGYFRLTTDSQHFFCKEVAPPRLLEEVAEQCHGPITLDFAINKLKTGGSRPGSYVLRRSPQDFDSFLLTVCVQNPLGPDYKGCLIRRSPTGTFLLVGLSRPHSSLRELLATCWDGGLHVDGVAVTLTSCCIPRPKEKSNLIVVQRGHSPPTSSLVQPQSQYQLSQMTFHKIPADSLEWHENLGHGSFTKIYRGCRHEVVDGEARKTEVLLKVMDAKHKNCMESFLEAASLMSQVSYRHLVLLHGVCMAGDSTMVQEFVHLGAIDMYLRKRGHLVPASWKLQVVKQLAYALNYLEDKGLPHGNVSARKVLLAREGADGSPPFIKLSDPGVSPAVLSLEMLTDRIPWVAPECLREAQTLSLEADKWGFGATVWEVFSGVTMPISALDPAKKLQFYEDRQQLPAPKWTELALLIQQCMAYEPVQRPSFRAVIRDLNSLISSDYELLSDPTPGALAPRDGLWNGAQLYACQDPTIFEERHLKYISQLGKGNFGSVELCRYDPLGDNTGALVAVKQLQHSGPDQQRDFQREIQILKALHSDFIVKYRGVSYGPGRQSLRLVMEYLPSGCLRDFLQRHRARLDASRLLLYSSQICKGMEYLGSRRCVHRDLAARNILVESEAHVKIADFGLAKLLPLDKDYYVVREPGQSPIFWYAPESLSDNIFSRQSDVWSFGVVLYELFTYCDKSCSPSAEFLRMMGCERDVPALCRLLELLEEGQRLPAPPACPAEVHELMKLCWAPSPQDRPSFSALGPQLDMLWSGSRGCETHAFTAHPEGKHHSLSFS
To be noted: at 0.1 µM.

Assay [17] deals with T2, Tyrosine-protein kinase JAK3 (Homo sapiens). To be noted: at 1 µM.
Assay [18] deals with Vascular endothelial growth factor receptor 2 (Homo sapiens) (UniProt P35968). The following applies: at 0.1 µM.
Assay [19] has the same target. The following applies: at 1 µM.
Assay [20] deals with Mast/stem cell growth factor receptor Kit (Homo sapiens) (UniProt P10721). To be noted: at 0.1 µM.

Sequence of Tyrosine-protein kinase HCK (Homo sapiens) (P08631 2-526 limits assumed): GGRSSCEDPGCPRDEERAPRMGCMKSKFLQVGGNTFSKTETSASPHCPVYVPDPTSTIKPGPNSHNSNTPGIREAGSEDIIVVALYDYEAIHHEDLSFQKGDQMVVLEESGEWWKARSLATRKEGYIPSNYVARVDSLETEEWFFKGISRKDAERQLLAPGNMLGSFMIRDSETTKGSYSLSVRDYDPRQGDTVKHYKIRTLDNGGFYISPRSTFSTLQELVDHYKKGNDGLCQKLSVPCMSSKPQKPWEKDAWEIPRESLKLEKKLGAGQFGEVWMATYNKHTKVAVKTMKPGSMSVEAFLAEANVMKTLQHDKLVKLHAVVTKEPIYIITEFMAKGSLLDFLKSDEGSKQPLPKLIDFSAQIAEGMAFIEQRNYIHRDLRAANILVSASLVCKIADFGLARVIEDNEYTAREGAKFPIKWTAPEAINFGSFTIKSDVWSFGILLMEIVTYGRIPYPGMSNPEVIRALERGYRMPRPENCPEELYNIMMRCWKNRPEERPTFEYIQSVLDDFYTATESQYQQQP
Sequence of Tyrosine-protein kinase JAK2 (Homo sapiens) (O60674 whole entry): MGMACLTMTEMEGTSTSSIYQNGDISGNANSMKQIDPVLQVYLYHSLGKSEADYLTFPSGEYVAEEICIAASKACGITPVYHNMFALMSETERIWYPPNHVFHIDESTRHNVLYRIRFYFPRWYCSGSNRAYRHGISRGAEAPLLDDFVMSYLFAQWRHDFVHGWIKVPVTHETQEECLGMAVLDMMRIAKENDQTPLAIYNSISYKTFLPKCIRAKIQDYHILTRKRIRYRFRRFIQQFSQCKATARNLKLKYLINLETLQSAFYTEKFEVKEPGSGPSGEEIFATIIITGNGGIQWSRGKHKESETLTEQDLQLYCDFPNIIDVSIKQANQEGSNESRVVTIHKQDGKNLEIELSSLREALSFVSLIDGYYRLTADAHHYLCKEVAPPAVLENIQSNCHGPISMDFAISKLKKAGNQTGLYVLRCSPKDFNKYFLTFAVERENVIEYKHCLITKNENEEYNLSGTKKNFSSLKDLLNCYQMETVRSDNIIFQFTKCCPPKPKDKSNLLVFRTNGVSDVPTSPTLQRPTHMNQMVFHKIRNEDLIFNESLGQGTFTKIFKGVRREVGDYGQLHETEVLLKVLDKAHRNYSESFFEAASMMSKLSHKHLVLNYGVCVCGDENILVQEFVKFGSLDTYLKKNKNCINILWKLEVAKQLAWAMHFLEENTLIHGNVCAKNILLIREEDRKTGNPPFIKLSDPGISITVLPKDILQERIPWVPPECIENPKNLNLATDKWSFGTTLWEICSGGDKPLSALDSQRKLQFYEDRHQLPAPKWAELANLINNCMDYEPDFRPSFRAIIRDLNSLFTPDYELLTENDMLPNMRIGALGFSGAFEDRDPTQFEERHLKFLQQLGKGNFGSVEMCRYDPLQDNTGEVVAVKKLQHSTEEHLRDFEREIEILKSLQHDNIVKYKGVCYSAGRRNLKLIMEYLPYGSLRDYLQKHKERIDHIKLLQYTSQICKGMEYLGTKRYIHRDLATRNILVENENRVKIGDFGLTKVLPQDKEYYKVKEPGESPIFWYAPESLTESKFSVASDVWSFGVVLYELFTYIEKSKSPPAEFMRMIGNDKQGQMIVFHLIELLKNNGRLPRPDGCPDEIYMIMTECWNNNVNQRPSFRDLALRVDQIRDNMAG
Sequence of Tyrosine-protein kinase Fyn (Homo sapiens) (P06241 2-537 limits assumed): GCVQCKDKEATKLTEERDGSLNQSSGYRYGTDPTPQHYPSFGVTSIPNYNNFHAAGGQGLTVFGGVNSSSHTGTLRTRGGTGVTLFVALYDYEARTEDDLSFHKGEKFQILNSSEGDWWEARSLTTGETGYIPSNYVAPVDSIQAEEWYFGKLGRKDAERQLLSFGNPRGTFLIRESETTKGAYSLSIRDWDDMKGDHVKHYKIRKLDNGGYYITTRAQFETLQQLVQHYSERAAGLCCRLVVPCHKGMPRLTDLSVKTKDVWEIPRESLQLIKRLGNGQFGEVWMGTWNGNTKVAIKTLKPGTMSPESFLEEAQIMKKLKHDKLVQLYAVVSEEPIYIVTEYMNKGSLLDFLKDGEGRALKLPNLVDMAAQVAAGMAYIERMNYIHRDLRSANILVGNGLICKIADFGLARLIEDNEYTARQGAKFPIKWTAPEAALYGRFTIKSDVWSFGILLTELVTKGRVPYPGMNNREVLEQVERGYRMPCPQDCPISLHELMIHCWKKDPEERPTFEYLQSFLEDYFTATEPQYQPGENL

For the molecule `COc1cc(/C=N/Nc2ncnc3[nH]ncc23)ccc1O`, the inhibition came to 41.2% in [1]; 11.1% in [2]; 54.2% in [3]; 3.46% in assay [4]; 12.5% in assay [5]; 5.52% in assay [6]. Also, the inhibition was found to be 15.3% in assay [7]; 3.28% in assay [8]; 3.65% in assay [9]; 1.29% in [10]; 7.65% in assay [11]; 8.12% in assay [12]. In addition, the inhibition is 9.29% in assay [13]; 1.72% in assay [14]; 4.07% in assay [15]; -1.64% in assay [16]; 2.59% in assay [17]; 10.3% in assay [18]. Further, the inhibition in assay [19] stood at 45.6%; in assay [20], 11.4%.
As to `c1cc(-c2cnn3nc(N4CCOCC4)ccc23)nc(NC2CC2)n1`, the inhibition in assay [1] stood at 4.87%; in assay [2], 7.14%; in [3], 11.7%; in assay [4], 4.81%; in assay [5] it was 5%; in assay [6], 4.73%. Also, the inhibition in assay [7] amounted to 8.56%; in [8] it was 2.65%; in assay [9], 1.15%; in assay [10], 1.06%; in [11] it was 3.22%; in assay [12], 0.54%. Also, the inhibition in assay [13] is -6.96%; in [14], 2.21%; in assay [15], 1.85%; in assay [16] it was -1.14%; in [17], -0.05%; in assay [18], 12.9%. The figures for the inhibition in [19] and in assay [20] were 48% and 6.83%, respectively.
For `c1ccc(-c2nc3n(c2-c2ccc4c(c2)OCO4)CCC3)nc1`, the inhibition in [1] stood at 2.79%; in assay [2] it was 2.86%; in assay [3], 0.81%; in assay [4], 9.41%; in assay [5], 8.89%; in assay [6], 4.57%. Moreover, the inhibition in assay [7] is 3.26%; in assay [8] it was 0.08%; in assay [9], 1.11%; in [10], 0.42%; in assay [11], 0.24%; in assay [12] it was -2.35%. Besides, the inhibition in assay [13] is 4.78%; in [14], 1.27%; in [15], -1.02%; in assay [16] it was -0.19%; in assay [17], -0.04%; in assay [18], 3.58%. In addition, the results for the inhibition in assay [19] and in [20] were 11.7% and 1.86%, respectively.
For `COc1ccc2c(-c3ccnc(Nc4cccc(OC(F)(F)F)c4)n3)cnn2n1`, the inhibition in [1] came out at 7.69%; in assay [2] it was 5.89%; in assay [3] it was 11.3%; in assay [4], 3.31%; in assay [5] it was 5.36%; in assay [6], 4.34%. The inhibition in [7] amounted to 8.18%; in assay [8], 4.74%; in [9], 3.42%; in assay [10], 1.46%; in assay [11] it was 2.38%; in [12], 4.66%. The inhibition in [13] was 13%; in [14], 1.65%; in assay [15] it was 10.9%; in assay [16] it was -0.93%; in assay [17] it was 2.75%; in assay [18], 6.22%. For the same molecule, the inhibition in assay [19] worked out at 14.8%; in [20] it was 10.7%.
On to `COc1cc(N2CCN(C(C)C)CC2)ccc1Nc1nc(Nc2ccc(F)cc2C(N)=O)c2cc[nH]c2n1`, for which the inhibition in [1] was 9.69%; in assay [2] it was 3.05%; in [3], 7.94%; in [4], 101%; in [5], 101%; in [6] it was 103%. Moreover, the inhibition amounted to 102% in assay [7]; 76.1% in assay [8]; 96.7% in [9]; 2.65% in assay [10]; 5.47% in [11]; 3.68% in [12]. For the same molecule, the inhibition in assay [13] was 2.03%; in assay [14], 2.05%; in [15] it was 2.59%; in [16] it was 0.12%; in assay [17], 11.6%; in assay [18] it was 4.96%. Moreover, the inhibition in [19] is 15.3%; in assay [20] it was -0.57%.
For `CC1=C(C(=O)Nc2cc(Cl)c3[nH]ncc3c2)C(c2ccc(C(F)(F)F)cc2)CC(=O)N1` (stereo not given), the inhibition in assay [1] was 4.45%; in assay [2], 4.68%; in [3], 6.23%; in assay [4] it was 2.66%; in [5] it was 2.67%; in assay [6], 5.06%. Further, the inhibition in assay [7] is 6.02%; in assay [8], 0.76%; in assay [9], 1.79%; in assay [10], 1.11%; in assay [11] it was 2.35%; in [12], 9.58%. Besides, the inhibition amounted to 51.5% in assay [13]; 2.99% in [14]; 29.2% in [15]; 2.49% in assay [16]; 42.3% in assay [17]; 4.67% in [18]. In addition, the inhibition in assay [19] was 6.91%; in assay [20] it was 4.2%.
